# Screening results from PubChem.
# Only some compounds are listed: those with a hit (about 0.92% of all), similar ones and a draw of the others.
# RPL19A TOR yeast: RPL19A-GFP expression modulators in yeast, primary screen, cell-based, S. cerevisiae, multiplex flow cytometry, MLPCN. 0.3% of 330,000 active. percent response vs DMSO, % at 10 µM. S. cerevisiae RPL19A-GFP strain, 3 h; stronger effect = lower value. AID 2025, 2009;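 active = percent response vs DMSO below 50%; inconclusive = fewer than 70 events counted for the yeast strain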;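 also: median channel GFP fluorescence of the barcoded RPL19A-GFP strain; ratio of sample median GFP to plate DMSO average so 100% = DMSO; lower means less RPL19A-GFP as with rapamycin TOR inhibition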
# AGP1-GFP MLPCN: modulators of AGP1-GFP expression in yeast TOR pathway, primary screen, cell-based, multiplex flow cytometry, S. cerevisiae, MLPCN library; 0.02% of 320,000 active; 3 h; GFP as percent of DMSO wells; GFP response vs DMSO, % at 10 µM; AID 2066, 2009;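 active = GFP response relative to DMSO above a set limit, near screen average plus 3 SD, cut at about 150% in these data; inconclusive = fewer than 70 cells counted for the yeast strain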;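 also: median GFP channel fluorescence of the gated AGP1 strain per well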
# LAP4 TOR yeast: modulators of LAP4-GFP expression in yeast, primary screen, S. cerevisiae, multiplex flow cytometry, MLPCN library | 3 h; median GFP as percent of DMSO wells | GFP response vs DMSO, % at 10 µM | 0.34% of 320,000 active;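 active = GFP response vs DMSO above a set limit, about the screen mean plus 3 SD, cut at about 150% in these data; inconclusive = under 70 cell events counted for the yeast strain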
# MEP2-GFP yeast: modulators of MEP2-GFP levels in yeast, primary screen, S. cerevisiae, multiplex flow cytometry, MLPCN library; S. cerevisiae MEP2-GFP strain, 3 h; 100% = DMSO control level; GFP response vs DMSO, % at 10 µM; 0.51% of 330,000 active;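 active = GFP response versus DMSO above a set limit, roughly screen mean plus 3 SD, cut at about 180% in these data; inconclusive = fewer than 70 cells counted for a yeast strain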;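 also: median GFP fluorescence of the barcode-gated MEP2-GFP cells per well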
# CIT2-GFP yeast: modulators of CIT2-GFP expression in yeast, primary screen, S. cerevisiae, GFP fusion, multiplex flow cytometry, MLPCN library | S. cerevisiae CIT2-GFP strain, 3 h; 100 means same as DMSO wells | GFP response vs DMSO, % at 10 µM | 0.065% of 320,000 active | AID 2029, 2009;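 active = GFP response relative to DMSO above a set limit, near the screen mean plus 3 SD, cut at about 150% in these data; inconclusive = Fewer than 70 cells measured for a yeast strain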;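 also: ratio of well median GFP fluorescence to mean of DMSO wells on the plate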
# * marks the source's active call; other numbers are inactive results; ? = inconclusive; . = no result shown; [ ] = dose if it differs, or a comment.
SMILES,RPL19A TOR yeast,AGP1-GFP MLPCN,LAP4 TOR yeast,MEP2-GFP yeast,CIT2-GFP yeast
Cc1cc(NC(=O)C(C)Oc2ccc(Cl)cc2Cl)n(-c2ccccc2)n1 (configuration not stated),38.2*[may fluoresce violet],?,84.5,167.1,?
CC(=O)C[C@H](O)CC(=O)[C@H]1OC(=O)[C@H](C)C/C=C\Cc2ccccc21,93.3,96.5,100.1,92.0,107.1
CCCCN1C(C(=O)Nc2ncccn2)=C(O)c2ccccc2S1(=O)=O,93.5,105.6,111.7,105.9,86.2
Cn1ccc(NC(=O)c2ccc(Cl)cc2Cl)n1,95.3,93.7,97.7,94.7,88.3
CCN(CC)c1ccc2c(Cl)c(Br)c(=O)oc2c1,147.3,74.4,556.5*[may fluoresce violet],894.2*[may fluoresce violet],?
FC(F)(F)c1cccc(N2CCN(C3CC4CCC3C4)CC2)c1 (configuration not stated),100.2,95.2,96.5,105.2,102.2
O=C(Nc1ccc(NC(=O)c2ccco2)cc1)c1ccco1,99.2,91.0,76.0,87.1,97.5
COc1ccc(C(=O)N/C(=C\c2cn(C)c3ccccc23)C(=O)NCCCn2ccnc2)cc1,60.6,?,91.4,181.4*[may fluoresce violet],?
Cc1ccc(/C=C2\SC(=S)N(CCC(=O)NNC(=O)c3cccc(O)c3)C2=O)cc1,21.4*[may fluoresce violet],14.3,78.5,150.7,?
O=C(Nc1ccccc1)/C(=C/c1ccc(O)cc1)NC(=O)c1ccco1,53.0,?,100.7,532.6*[may fluoresce violet],?
CCCn1c(=O)c2ccccc2n2c(SC(C)C(N)=O)nnc12 (configuration not stated),33.2*[may fluoresce violet],?,59.0,198.3*[may fluoresce violet],?
Cc1ccccc1C1NC(=S)NC2=C1C(=O)CCC2 (configuration not stated),101.2,100.7,107.1,92.4,94.8
O=c1nc2ccccc2c2n1CC(CN1CCN(c3ccc(F)cc3)CC1)N2 (configuration not stated),31.3*[may fluoresce violet],?,80.9,94.0,?
CN(C)CCOC(=O)/C(=C/c1cn(C)c2ccccc12)NC(=O)c1ccccc1,45.2*[may fluoresce violet],?,94.8,296.2*[may fluoresce violet],?
Cc1cc(NC(=O)CCC(=O)N(CC(=O)NCC2CCCO2)c2ccc(F)c(Cl)c2)no1 (configuration not stated),54.3,12.6,70.7,389.6*[may fluoresce violet],?
CN(C)CCCNc1cc(C(C)(C)C)nc2c(-c3ccc(Cl)cc3)cnn12,55.8,80.8,186.2*,150.8,60.7
Cc1ccc(NS(=O)(=O)c2c(C)noc2C)cc1,102.8,90.7,117.4,106.4,99.5
COC(=O)c1ccccc1C(=O)N1CCOCCN(C(=O)c2ccccc2C(=O)OC)CCOCC1,30.8*[may fluoresce violet],?,67.6,188.2*[may fluoresce violet],?
COc1ccccc1NC(=O)c1ccc(S(=O)(=O)NCc2ccco2)cc1,97.5,100.2,97.6,95.0,104.7
COc1ccc(OC)c(S(=O)(=O)N2CCC(C(=O)NC3CCCC3)CC2)c1,?,?,95.7,218.9*[may fluoresce red and violet],?
CCCCNc1c(-c2ccc(SC(C)CC)cc2)nc2ccccn12 (configuration not stated),84.6,82.6,161.9*,91.0,78.4
O=C1[C@@H]2CSCN2C(=O)CN1Cc1c(F)cccc1Cl,104.0,102.0,98.5,104.9,103.7
C(=N\Nc1nc2ccccc2[nH]1)/c1ccccc1,101.5,105.3,102.1,102.3,101.4
Cc1csc(NC(=O)CSc2nncn2C)n1,103.0,100.7,100.3,103.5,100.0
Cc1ccc(CN2CCN(C/C(Cl)=C/c3ccccc3)CC2CCO)o1 (configuration not stated),103.6,103.8,99.7,104.6,106.2
COc1ccccc1CNC(=O)C1CCN(S(=O)(=O)c2ccc(-n3cnnn3)cc2)CC1,61.5,?,89.3,608.8*[may fluoresce violet],?
O=C1C(CSCc2ccccc2)NC(=S)N1c1ccccc1 (configuration not stated),95.2,97.2,152.2*,87.2,91.2
O=C(O)c1cccnc1Sc1ccc(Br)cc1,102.8,100.0,118.7,112.5,99.5
CCC(CC)C(=O)NCc1ccc(OC)cc1,101.6,110.1,109.9,111.0,100.9
